The source of these data is PubChem BioAssay.

The structures appear in SMILES notation.

A short description of experiment [1]: NFkB reporter suppression in cystic fibrosis bronchial cells – cell-based, uHTS hits, panel, cytotoxicity readout, dose response (AID 624344). Conditions: CF bronchial epithelial cells, PAF-induced NFkB reporter inhibition, with PAF, run 1; at 79 µM (top of the series) unless noted.
Experiment in experiment [2]: as above
Conditions: CF bronchial epithelial cells, PAF-induced NFkB reporter inhibition, with PAF, run 2; at 79 µM (top of the series) unless noted.

With `CCCCNc1c(-c2cccc(-c3ccc(OC)cc3)c2)nc2ccc(C)cn12`, the inhibition in experiment [1] came out at 98.7%; in experiment [2] it was 107%.
For the molecule `Cc1ccc(-c2cc(C(=O)N(C)Cc3cnn(C)c3C)c3cc(Br)ccc3n2)cc1`, the results for the inhibition in experiment [1] and in experiment [2] were 109% and 102%, respectively.
For `CCN(CC)CCN(C(=O)CCS(=O)(=O)c1ccccc1)c1nc2c(C)cc(C)cc2s1`, the inhibition was 106% in experiment [1] and 115% in experiment [2].
On to `CC(C)C[C@@H](CN1CCC[C@@H]1CN1C(=S)NC[C@@H]1Cc1ccc(O)cc1)N1C[C@H](Cc2ccc(O)cc2)N(CC2CCCCC2)C1=S`, for which the figures for the inhibition in experiment [1] and in experiment [2] were 105% and 118%, respectively.
With `O=C(NCCN1CCN(c2ccccc2)CC1)c1cccc(Br)c1`, the results for the inhibition in experiment [1] and in experiment [2] were 113% and 73.9%, respectively.
On the same counts, the results for `Cc1cc2cc(CCNC(=O)C(=O)c3c[nH]c4ccccc34)c(=O)[nH]c2cc1C` are 94.2% and 95.5%.
On the same counts, the results for `CCc1nc(Cl)c(C#N)c2c1CCCC2` are 112% and 105%.
On the same counts, the results for `Cc1ccc(S(=O)(=O)n2cc(-c3ccccc3)c3ccccc32)cc1` are 114% and 108%.
Take `CC1Cc2ccccc2N1c1ncnc2nc[nH]c12` (stereo unspecified): the inhibition in experiment [1] worked out at 114%; in experiment [2], 106%.
As for `O=S(=O)(c1ccc(Br)cc1)c1cnc2ccccc2n1`, the values for the inhibition in experiment [1] and in experiment [2] were 100% and 106%, respectively.
Taken in the same sequence, the figures for `CCCCCc1cc(O)c2c(C)cc(=O)oc2c1` were 112% and 99.4%.
Regarding `OCCN1CCN(c2ncnc3ccc(Br)cc23)CC1`, the values for the inhibition in experiment [1] and in experiment [2] were 95.4% and 107%, respectively.
On the same counts, the results for `Cc1ccc(NS(=O)(=O)c2ccc(-c3cnc(C4CC4)o3)cc2)c(C)c1` are 104% and 111%.
For the molecule `CC(C)(CO)CNc1ccn2nccc2n1`, the inhibition is 114% in experiment [1] and 99.8% in experiment [2].
Regarding `O=C(NCc1ccccc1)C1=C[C@H](c2csc3ccccc23)C[C@H](OCc2ccc(CO)cc2)O1`, the results for the inhibition in experiment [1] and in experiment [2] were 72% and 52.1%, respectively.
Consider `N=C1N(c2ccccc2)C(=S)C(=Nc2ccccc2)N1c1ccccc1`, for which the results for the inhibition in experiment [1] and in experiment [2] were 114% and 103%, respectively.
On to `C=C1C(=O)[C@]23C[C@H]1CCC2[C@]1(C)C(=O)CC[C@@](C)(C(=O)O)C1C[C@@H]3O` (stereo partly specified), for which the inhibition in experiment [1] is 98.9%; in experiment [2] it was 89.8%.
As for `CCCCCOC(=O)c1[nH]c2c(c1C)C(=O)CC(c1ccco1)C2` (stereo unspecified), the values for the inhibition in experiment [1] and in experiment [2] were 75% and 62.8%, respectively.
As for `C[C@@H]1CC=C[C@H]2[C@H]1C(=O)N(Cc1ccccc1)[C@H]2c1ccc2ccccc2c1Br`, the inhibition in experiment [1] stood at 110%; in experiment [2], 93.6%.
As for `C=CCN1c2ccccc2Sc2cnccc21`, the inhibition amounted to 105% in experiment [1] and 116% in experiment [2].
Taken in the same sequence, the figures for `C[C@@H](NC(=O)c1coc(=O)c(Br)c1)c1ccccc1` were 77.6% and 99.8% [at 19.8 µM].
Taken in the same sequence, the figures for `COc1ccc(-c2cn[nH]c2-c2ccc(OCc3ccccc3F)cc2O)cc1OC` were 113% and 98.3%.
Regarding `O=C(NNC(=S)Nc1cccc(C(F)(F)F)c1)c1cccc(Cl)c1`, the inhibition in experiment [1] is 115%; in experiment [2] it was 93.8%.
For `C=C(C)[C@@H]1CC[C@]2(C(=O)O)CC[C@]3(C)[C@H](CC[C@@H]4[C@@]5(C)CC[C@H](O)C(C)(C)[C@@H]5CC[C@]43C)[C@@H]12`, the inhibition in experiment [1] worked out at 47.9%; in experiment [2], 57.6% [at 19.8 µM].
For `CC(=O)c1ccc(-c2cnc3c(NC=O)cc(-c4ccc(C(=O)NC5CC5)cc4)cn23)cc1`, the inhibition in experiment [1] was 99.5%; in experiment [2] it was 104%.
Turning to `COc1ccc(-c2[nH]ncc2-c2ccc3c(c2)OCCO3)c(O)c1`, the inhibition in experiment [1] was 107%; in experiment [2], 114%.
Consider `CCN1CCN(Cc2ccc(NC(=O)c3ccc(C)c(NC(=O)c4ccno4)c3)cc2C(F)(F)F)CC1`, for which the inhibition in experiment [1] worked out at 105%; in experiment [2], 83.4%.
Regarding `COc1cc(C2c3cc4c(cc3C3OC(=O)C2C3CO)OCO4)cc(OC)c1OC` (stereo unspecified), the figures for the inhibition in experiment [1] and in experiment [2] were 91.1% and 94.7%, respectively.
On the same counts, the results for `O=C(c1nnsc1S(=O)(=O)c1ccc(Cl)cc1)N1CCOCC1` are 96% and 85.4%.
Take `Cc1nc2c(O)c3c(c(O)c2nc1C)C1C=CC3CC1`: the inhibition in experiment [1] was 114%; in experiment [2], 103%.
Taken in the same sequence, the figures for `C[C@H](CO)N1C[C@H](C)[C@@H](CN(C)C(=O)Nc2ccc3c(c2)OCO3)Oc2c(NC(=O)Nc3ccc(C(F)(F)F)cc3)cccc2C1=O` were 113% and 105%.
Taken in the same sequence, the figures for `CCCc1nnc(NC(=O)c2nc(S(=O)(=O)Cc3ccc(C)cc3)ncc2Cl)s1` were 89% and 86.5%.
On to `COc1ccc(OC)c(-c2nnc3n2N=C(c2ccc(OC)c(OC4CCCC4)c2)CS3)c1`, for which the inhibition in experiment [1] was determined as 103%; in experiment [2], 110%.

The term inhibition denotes the change of the read-out against control, counted positive when it falls.
